This is a sample that favours compounds with a hit; in the whole collection about 2.4% have one here.
AmpC inh det = Promiscuous and Specific Inhibitors of AmpC Beta-Lactamase (assay with detergent); P00811; Potency, µM (highest dose often 28.7 µM), without a hit: at the highest dose activity change, negative = inhibition; hit rate 0.09% among 71,000; purified AmpC, nitrocefin hydrolysis with detergent; active means well fitted curve in the direction sought with a large enough effect; inconclusive means small, poorly fitted or top-dose-only effect; further: on the % scale 0 is the no-effect control and ±100 the full control effect
Target sequence (P00811 whole entry, looked up): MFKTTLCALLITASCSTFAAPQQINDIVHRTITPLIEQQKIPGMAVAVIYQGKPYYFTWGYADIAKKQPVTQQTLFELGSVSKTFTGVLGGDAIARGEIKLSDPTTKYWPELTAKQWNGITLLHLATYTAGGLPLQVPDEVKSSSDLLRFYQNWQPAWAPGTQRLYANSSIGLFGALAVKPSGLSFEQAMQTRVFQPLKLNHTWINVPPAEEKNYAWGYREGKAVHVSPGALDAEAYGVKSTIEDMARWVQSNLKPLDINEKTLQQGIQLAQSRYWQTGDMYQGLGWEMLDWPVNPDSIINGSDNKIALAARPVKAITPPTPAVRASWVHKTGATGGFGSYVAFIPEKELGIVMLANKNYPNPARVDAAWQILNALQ
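E. coli AmpC (5.3 nM) in 20 mM phosphate pH 7.0 with 0.01% Triton X-100, preincubated 15 min RT with compound; nitrocefin (2 uL of 800 uM stock) hydrolysis followed by 480 nm absorbance every 20 s over 4 min.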
AmpC nodet inh = Promiscuous and Specific Inhibitors of AmpC Beta-Lactamase (assay without detergent) | P00811 | AmpC nitrocefin hydrolysis, absorbance 480 nm, no detergent | Potency, µM (highest dose often 28.7 µM), inactives show top-dose activity change, negative = inhibition | hit rate 1.8% among 71,000 | AID 585, 2007; further: % of control where 0% means no effect
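AmpC, 20 mM phosphate pH 7.0; 15 min cpd preinc, RT; start with nitrocefin (800 uM stock); A480 kinetic read, 20 s intervals, 4 min. No-enzyme wells = negative control.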
Prx2 Sm inh = Schistosoma Mansoni Peroxiredoxins (Prx2); Schistosoma mansoni peroxiredoxin 2 (Prx2); S. mansoni Prx2 activity coupled to TGR/GSH (TGR is thioredoxin glutathione reductase), NADPH fluorescence loss, qHTS; Potency, µM; hit rate 0.07% among 65,000; AID 448, 2006
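Activity is read as the drop in NADPH fluorescence (365/450 nm), recorded every 30 sec for 8 min after H2O2 addition. Prx2 is coupled to TGR-driven NADPH oxidation through glutathione, in phosphate buffer pH 7.4.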
Anthrax LT inh = qHTS Assay for Anthrax Lethal Toxin Internalization; hit rate 0.67% among 70,000; Potency, µM (doses to about 40 µM), for inactives: top-dose activity change, negative = inhibition, actives largely listed as inhibitors; Cells, anthrax lethal toxin internalization, FRET ratio (460/530); further: on the % scale 0 is the no-effect control and ±100 the full control effect; nearly all actives have a fitted effect of over 50% in size
The depositor's hits bear a star; ? = inconclusive; . = not tested or not shown; [ ] = another dose, or the depositor's remark. Unless noted, the call rests on the fitted dose curve. Potency means the concentration at half of the fitted maximal effect.

SMILES	AmpC inh det	AmpC nodet inh	Prx2 Sm inh	Anthrax LT inh
CC1(C)Cc2c(c(N3CCOCC3)nc3sc(C(=O)N4CCCCC4)c(N)c23)CO1	25%	4µM*[single pt active]	>57	-10%
CN(C)c1ccc(/C=c2\sc3n(c2=O)CCCN=3)cc1	-7%	25%	>57	-3%
N#Cc1nc(-c2ccccc2F)oc1NCCN1CCOCC1	13%	4µM*[single pt active]	>57	9%
CCN(CC)CCCN1C(=O)C(O)=C(C(C)=O)C1c1ccc(OC)cc1OC (centres undefined)	12%	4µM*[single pt active]	>57	-3%
Cn1c(=O)c(-c2cccs2)nc2cnc(Oc3ccccc3)nc21	0%	-4%	>57	?
Oc1ccccc1C(Sc1nc2ccccc2s1)Sc1nc2ccccc2s1	-8%[5.75 µM]	-13%[5.75 µM]	>57	-4%[8 µM]
Cc1cccc(NS(=O)(=O)c2ccc(C)c(C(=O)OCC(=O)Nc3cc(C)on3)c2)c1	-6%	10µM*	>57	?
Cc1c(O)ccc2c1OCO2	.	.	.	4%[8 µM]
CCC(C)N1CC23C=CC(O2)C(C(=O)OC)C3C1=O (centres undefined)	13%	4µM*[single pt active]	>57	10%
CCCCCCCCCCCC1=C(O)C(=O)C=C(O)C1=O	-14%	4µM*	>57	?
Cc1noc(C)c1S(=O)(=O)N1CCCC(C(=O)Nc2ccc(Cl)cn2)C1 (centres undefined)	-4%	11%	>57	-2%
COc1cccc(-c2nc(CS(=O)CC(=O)NC3CCCC3)c(C)o2)c1 (centres undefined)	8%	4µM*[single pt active]	>57	4%
Cc1ccc(NC(=O)C2CCCN(S(=O)(=O)c3ccc4c(c3)oc(=O)n4C)C2)nc1 (centres undefined)	14%	4µM*[single pt active]	>57	3%
O=C(O)CCC(=O)N1CCN(c2ccccn2)CC1	17%	?	>57	-9%
O=C(Cn1cc2c(n1)CCCC2)Nc1ccccc1Br	11%	4µM*[single pt active]	>57	-19%
COc1cccc(NC(=O)c2ccc(CN3CCN(c4ccccc4)CC3)cc2)c1	-5%	32%	>57	10µM*
Cc1cccc(CNc2nc(-c3cccnc3)nc3ccccc23)c1	5%	20%	>57	?
Oc1ccc(CN2CCN(Cc3ccccc3)CC2)c2cccnc12	2%	8%	>57	?
CC(=O)c1ccc(NC(=O)c2cc(CC(C)C)on2)cc1	11%	4µM*[single pt active]	>57	-16%
COC(=O)CCc1nc2ccccc2[nH]c1=O	4%	-5%	>57	0%
O=C(Nc1cc[c]([Sb](=[O])([OH])[OH])cc1)c1ccccc1	-3%[5.75 µM]	3.2µM*[single pt active]	>57	-3%[8 µM]
CCn1c(SCc2ccc(OC)cc2)nnc1-c1ccncc1	-5%	58%	>57	13µM*
O=C(CN1CC(c2ccccc2)CC1=O)NCc1ccc(F)cc1 (centres undefined)	11%	4µM*[single pt active]	>57	-8%
Nc1c(S(=O)(=O)c2cccs2)c2nc3ccccc3nc2n1/N=C/c1cccc(O)c1	-2%	-5%	>57	5µM*
COC(=O)C1=C(C)N(Cc2ccccc2)C2=C(C(C)=O)C(c3ccccc3)[C@@](O)(C(=O)OC)C(=O)N2C1c1ccccc1 (some centres undefined)	.	.	.	-7%[8 µM]
SMILES	AmpC inh det	AmpC nodet inh	Prx2 Sm inh	Anthrax LT inh
COc1cccc(-c2cc(C(=O)Nn3cnnc3)c3ccccc3n2)c1	12%	-9%	>57	-5%
Cc1nn(-c2nc3ccccc3s2)c(N)c1-c1ccccc1	0%	-12%	>57	13µM*
O=S(=O)(c1ccccc1)N1CCC2(CCN(Cc3ccncc3)CC2)CC1	0%	2%	>11	-13%
C[C@](O)(c1ccccc1)c1nccc2ccccc12	-2%[5.75 µM]	1%[5.75 µM]	>57	-5%[8 µM]
N#Cc1cccc(-c2nc3cnc(Oc4cccc(Cl)c4)nc3n(C3CC3)c2=O)c1	-1%	32%	>57	-7%
Cc1ccc(-c2csc(NC(=O)c3cccc(S(=O)(=O)N4CCN(C)CC4)c3)n2)cc1	11%	134%	>57	-24%
COc1ncc2nc(CCc3ccccc3)c(=O)n(Cc3ccc(F)cc3)c2n1	1%	19%	>57	?
